From PubChem BioAssay AID588850 (Sanford-Burnham Center for Chemical Genomics, 2011) come the findings set out here.

Among all 360,000 compounds or so, about 3,100 (0.86%) were called active. This is one part of a sample in which actives are shown more often than they occur. A number with no mark means an inactive call.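 How the source made its calls: active means at least 50% inhibition at 5 µM, scaled per plate between neutral and stimulator controls; inactive means the rest.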

The assay can be described thus: inhibitors of PAF-induced NF-kB signaling, primary screen, cell-based, GFP fluorescence, uHTS (AID 588850).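 Further: PAF is a Pseudomonas aeruginosa culture filtrate used as stimulus; plate controls were PAF-stimulated DMSO wells for no effect and unstimulated DMSO wells for full effect.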 To be noted: KKLEB NF-kB-GFP reporter, GFP fluorescence overnight, at 5 µM, active compounds read high.
As to `CCN(C(=O)c1ccc(Br)cc1)c1ccccc1`, the inhibition was 21.8%.

On to `CCC(C(=O)NCc1cccnc1)n1nc(C)c2sc3ccccc3c2c1=O` (configuration not stated), for which the inhibition was 9.9%.

For the compound `CCN(Cc1ccccc1)C(=O)CCS(=O)(=O)c1ccc2c(c1)oc(=O)n2C`, the inhibition was -2.4%.

For `CCN(CC)S(=O)(=O)c1ccc(N2CCCC2)c(NC(=O)c2ccc([N+](=O)[O-])o2)c1`, the inhibition is 10.6%.

For the compound `O=C(Nc1nnc(S(=O)(=O)N2CCCCCC2)s1)c1cccc(Br)c1`, the inhibition is 57% (active).

`CC1(C)Cc2c(sc3nc(SCC(=O)NCc4ccccc4)n(-c4ccccc4)c(=O)c23)CS1`: the inhibition was 4.3%.

For `Cc1ccccc1-c1ccc2c(c1)O[C@@H](CN(C)Cc1ccc(C(=O)O)cc1)[C@@H](C)CN([C@H](C)CO)S2(=O)=O`, the inhibition is 44.9%.

Take `COc1ccc(CCNC(=O)CN(c2ccccc2)S(C)(=O)=O)cc1OC`: the inhibition is -0.3%.

Consider `O=C(COc1ccc(-n2cnnn2)cc1)Nc1ccccc1Cl`, for which the inhibition was -3.5%.

`C=CCN1C=C(C(=O)c2ccccc2)C(=O)CC1`: the inhibition was 3.5%.

Regarding `Cc1ccc(NC(=O)NC(=O)CSc2nnc(-c3ccc(OC(F)F)cc3)n2N)c(C)c1`, the inhibition was -26.2%.

With `COc1ccc(N(C(=O)c2snc(C(N)=O)c2N)C(C(=O)NC2CCCC2)c2ccco2)cc1OC` (configuration not stated), the inhibition was 6.4%.

With `CC(C)(C)NC(=O)Cn1c(SCC(=O)Nc2nccs2)nc2ccccc21`, the inhibition is -6.3%.

As to `C=CCNC(=S)/N=c1/ccccn1Cc1ccccc1`, the inhibition was -16.5%.

As for `Oc1cccc2ccc(/C=C/c3ccc(Br)s3)nc12`, the inhibition was 82.5% (active).

Take `CCOC(=O)N1CCN(C(=O)c2nn(-c3ccc(C)cc3)c(=O)c3c2c2ccccc2n3C)CC1`: the inhibition was -7.7%.

`CCCC(C(=O)NC1CCCC1)N(C(=O)Cn1nnc(-c2ccc(C)o2)n1)c1cccc(O)c1` (configuration not stated): the inhibition is -12.5%.

As to `CCN(CC)S(=O)(=O)c1ccc2c3c(cccc13)C(=O)S2`, the inhibition was 54.1% (active).

For the compound `CC(C)C[C@H]1CNC(=S)N1C[C@H]1CCCN1C[C@H](Cc1ccc(O)cc1)N1C[C@H](Cc2ccc(O)cc2)N(CC2CCCCC2)C1=S`, the inhibition was 65.6% (active).

With `N#Cc1cccc(NC(=O)COC(=O)c2ccccc2C(=O)c2ccc(Cl)c([N+](=O)[O-])c2)c1`, the inhibition was 86.9% (active).

In the case of `CCN(CC)S(=O)(=O)c1ccc2[nH]c(=O)cc(C(=O)N(C)C3CCS(=O)(=O)C3)c2c1` (configuration not stated), the inhibition was -1.3%.

Regarding `O=C1OC(Oc2ccc(Br)cc2)(c2ccccc2)c2ccccc21` (configuration not stated), the inhibition was 50.3% (active).

For the compound `O=C(CNC(=O)c1ccccc1)NCC(=O)OCc1ccc(Cl)cc1`, the inhibition was -4.1%.

`CC(C)c1ccc(CC(=O)N2CCC2(C)C(=O)NS(=O)(=O)c2ccc(C(C)(C)C)cc2)cc1` (configuration not stated): the inhibition was 3.4%.

For `CCN1CCC(O)(/C=C/c2ccc(C)cc2)C(C(=O)/C=C/c2ccc(C)cc2)C1` (configuration not stated), the inhibition is 79.8% (active).

In the case of `Cn1c(=O)c2c(ncn2CC(=O)N/N=C/c2cn[nH]c2-c2ccc(F)cc2)n(C)c1=O`, the inhibition was -32.9%.

Consider `CC(=O)c1ccc(NC(=O)C(C)N(C)CC(=O)Nc2ccccc2Cl)cc1` (configuration not stated), for which the inhibition is 2.6%.

Regarding `NC(=O)c1nsc(C(=O)N(CC(=O)NCc2ccc(F)cc2)Cc2ccco2)c1N`, the inhibition was 6.2%.

As for `CC(OC(=O)CNC(=O)c1ccc(Cl)c([N+](=O)[O-])c1)C(=O)NCc1ccco1` (configuration not stated), the inhibition is 5.2%.

In the case of `CCN1CCC2(CCN(Cc3cn[nH]c3-c3ccc(OC)c(F)c3)C2)C1` (configuration not stated), the inhibition is 11%.

On to `CCOC(=O)c1c(C)[nH]c2c1-c1ccccc1C(=O)C2=O`, for which the inhibition was 86.7% (active).

In the case of `COc1ccccc1-c1nnc2n1N=C(c1ccc(OC(F)F)c(OCC3CC3)c1)CS2`, the inhibition was 49.1%.

Consider `Cc1ccc(C=O)c([B-](F)(F)F)c1`, for which the inhibition was -9.8%.

For the compound `COc1ccc(-c2cc(C(=O)N(C)CC(=O)Nc3ccccc3Cl)c3ccccc3n2)cc1OC`, the inhibition was 22.9%.

For `Cc1ccc(NC(=O)c2ccc(CSc3ncnc4nc[nH]c34)cc2)c(C)c1`, the inhibition was -2.8%.

Take `Cc1cc(NC(=O)CS(=O)(=O)c2cn(C)c3ccccc23)no1`: the inhibition is -0.5%.

For the compound `CN(C(=O)CCN1C(=O)/C(=C/c2ccccc2F)SC1=S)C1CCS(=O)(=O)C1` (configuration not stated), the inhibition was -14.9%.

For the compound `C=CCNC(=O)c1ccc2c3n(nc2c1)-c1ccc(C)cc1CO3`, the inhibition is -75.6%.

As to `CC1Cn2c(nnc2-c2cccs2)S1` (configuration not stated), the inhibition is 9.9%.

For `O=C(Nc1ccc(-n2cccn2)cc1)C1CCN(Cc2ccsc2)CC1`, the inhibition is 9.7%.

As for `O=C(Nc1cccc([N+](=O)[O-])c1)N1CCc2ccccc2C1`, the inhibition is 21.9%.

With `COc1cccc(NC(=S)N(Cc2ccc(C)cc2)Cc2ccccn2)c1`, the inhibition is -2.3%.

With `Cc1ccc(C)c(NC(CC(=O)c2ccccc2)C(=O)OCC(=O)c2cccs2)c1` (configuration not stated), the inhibition was -4.5%.

On to `O=C(NNC(=O)c1ccc(-n2cncn2)c([N+](=O)[O-])c1)c1ccccc1`, for which the inhibition was 14.4%.

`C=CCOc1ccccc1CNn1c(C)n[nH]c1=S`: the inhibition was 5.7%.

In the case of `S=C(NN=Cc1ccccn1)Nc1ccccn1`, the inhibition was 73.7% (active).

For the compound `COc1cc(C(C(=O)NC2CCCC2)N(Cc2ccccc2)C(=O)c2snc(C(N)=O)c2N)ccc1O` (configuration not stated), the inhibition was -3.3%.

As to `Cc1ccc(NC(=O)[C@H](Cc2ccccc2)NC(=O)CC[C@H]2O[C@@H](n3ccc(=O)[nH]c3=O)[C@H](O)[C@@H]2O)cc1C`, the inhibition is -33.7%.

For the compound `O=C(CNC(=O)OCc1ccccc1)Oc1cc2oc(=O)cc(-c3ccccc3)c2cc1Cl`, the inhibition was 72.8% (active).

Regarding `Cc1c(Nc2nc3ccccc3nc2NS(=O)(=O)c2cccs2)c(=O)n(-c2ccccc2)n1C`, the inhibition was 9.5%.

For `Nc1[nH][nH]c(=O)c1N=Nc1ccc2c(c1)OCO2`, the inhibition is -6.6%.

As for `CC1(C(=O)O)CCN1C(=O)/C=C/c1ccccc1` (configuration not stated), the inhibition is 11.9%.

On to `CC(C)(C)OC(=O)NCCCCCC(=O)N/N=C/c1coc2ccccc2c1=O`, for which the inhibition was 4.1%.

For the compound `COc1ccc(N(CC(=O)N/N=C/c2cccc3c2OCCO3)S(=O)(=O)c2ccc(NC(C)=O)cc2)cc1`, the inhibition is -5.5%.

For `CN1CCN(c2cc(=O)n(-c3ccc(Cl)cc3)c(=O)[nH]2)CC1`, the inhibition was 16.6%.

As for `Cc1nc2ccccn2c(=O)c1NC(=O)c1ccc(Br)o1`, the inhibition was 11.6%.

`CC1CN(c2cc(=O)n(-c3cccc(Br)c3)c(=O)[nH]2)CC(C)O1` (configuration not stated): the inhibition was -24.9%.

One may read the inhibition as the change of the read-out against control, counted positive when it falls.
